Screening results from PubChem.
Only some compounds are listed: those with a hit (about 1% of all), similar ones and a draw of the others.
SSB-PriA inh = inhibitors of Klebsiella pneumoniae PriA binding to SSB C-terminal tail, primary screen, biochemical, AlphaScreen; PriA–SSB C-terminal tail interaction (Klebsiella pneumoniae); AlphaScreen SSBct-PriA binding, biotinylated peptide; inhibition, % at 33 µM; 430,000 compounds, 0.6% hits; AID 1272365, 2023; in the data active = inhibition mostly above about 37%, no sharp cut-off; inactive = mostly below about 20%;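 also: plate controls were negative control peptide for no effect and reference peptide for full effect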
Sa RN4220 lethal = growth inhibition of S. aureus RN4220, primary screen, OD600; 16 h; inhibition, % (no concentration beside the values); 330,000 compounds, 0.33% hits; in the data active = inhibition above about 85%;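 also: plate controls were untreated cells for no effect and reference antibiotic for full effect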
Mtb hypoxia inh = PubChem AID 1159583; M. tuberculosis hypoxia-regulated fluorescent reporter, fluorescence; fluorescence inhibition, % (test concentration not listed); 300,000 compounds, 0.1% hits; in the data active = fluorescence inhibition mostly above about 23%, no sharp cut-off; inactive = mostly below about 17%
ugtP null kill = growth inhibition of ugtP-null S. aureus, primary screen, RN4220 ugtP deletion, OD600; growth inhibition, % (no concentration beside the values); 330,000 compounds, 0.54% hits; 16 h; AID 1259309, 2017; in the data active = growth inhibition above about 68%;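 also: plate controls were untreated wells for no effect and antibiotic for full effect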
Mtb bLac sens = beta-lactam sensitization of Mtb H37Rv, H37Rv; M. tuberculosis H37Rv growth with meropenem, percent inhibition; inhibition, % at 25 µM; 330,000 compounds, 0.27% hits; AID 434955, 2010; call rule not given here;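 also: growth measured after seven days incubation then overnight dye step; 0% = bacteria only wells and 100% = bacteria with antibiotic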
* = called active by the depositor; u = inconclusive; x = not tested or not shown; + = active, no number.

SMILES | SSB-PriA inh | Sa RN4220 lethal | Mtb hypoxia inh | ugtP null kill | Mtb bLac sens
c1cnc2c(SCc3ccc(-c4nnco4)cc3)cccc2c1 | 74.2* | 0.0 | x | -5.6 | -4.5
O=[N+]([O-])c1cccc(CSc2ncnc3c2cnn3-c2ccccc2)c1 | -12.0 | x | x | x | x
CC(=O)OCCN(C)c1cc(SC(C)C)c2nonc2c1[N+](=O)[O-] | 1.1 | 2.1 | 0.8 | 8.8 | -4.9
O=C(NCc1ccc2c(c1)OCO2)Nc1ccccc1Cc1nc(C2CC2)no1 | -2.0 | x | x | x | x
COc1ccc(Cl)c2sc(NC(=O)c3cc4ccccc4o3)nc12 | -8.0 | x | x | x | x
N#Cc1nccnc1OC1CCC(NC(=O)c2nc3ccccc3s2)CC1 (stereo not given) | -17.0 | x | x | x | x
C=CCn1c(SCC(=O)c2ccc3c(c2)OCCO3)nc2sc(C)c(C)c2c1=O | -6.0 | x | x | x | x
Cc1cc(C)c2c(c1)cc(C)c1nnc(SCC(=O)N3CCCc4ccccc43)n12 | 1.3 | 11.0 | 13.3 | 96.2* | -7.3
Oc1[nH]c2ccccc2c1N=NC(=S)N1CCOCC1 | 59.2* | x | x | x | 96.2
N#Cc1c(N)nc2c(c1-c1ccccc1)CCCC2 | 5.6 | 3.0 | 4.7 | 10.6 | 10.6
c1ccc(-c2nc3cc4ccccc4cc3[nH]2)nc1 | -5.8 | 2.1 | 8.8 | -18.3 | 88.8
O=C(CN1NC(=C2CC2)C=CC1=O)Nc1nc(-c2ccccn2)cs1 | 31.2 | x | x | x | x
Cc1cccc(Nc2ccc(N3CCN(C(=O)c4ccc5c(c4)OCO5)CC3)nn2)n1 | -7.0 | x | x | x | x
O=C1C=C(NC(=O)Nc2ccc(Cl)c(Cl)c2)CCC1 | -9.0 | 100.2* | 6.4 | 100.0* | 54.5
CCC(C)Nc1c([N+](=O)[O-])cc(C)cc1[N+](=O)[O-] (stereo not given) | 53.4* | 12.1 | 10.5 | -8.5 | 1.7
COC1CCN(C(=O)c2cnn(-c3ccccc3)n2)CC1 | -5.0 | x | x | x | x
CCOc1c(C)cc(S(=O)(=O)NC(C)Cc2cccs2)cc1C (stereo not given) | -29.0 | x | x | x | x
Cc1ccc(NCc2ccc(O)c3ncccc23)cc1 | 33.3 | 7.9 | 2.7 | 5.6 | 77.6
O=C(NCCc1ccccc1)NCc1nnnn1-c1ccc(Cl)cc1 | -4.0 | x | x | x | x
COc1ccc(Br)cc1CNC(=O)Nc1cccs1 | 12.5 | 91.5* | -16.2 | 87.3* | 4.4
O=C(c1cccc(F)c1)N(CCCn1ccnc1)c1nc2ccc(Cl)cc2s1 | 52.0* | x | x | x | x
Cc1csc(NC(=O)c2cc(C)oc2C)n1 | -3.2 | -6.8 | x | -7.3 | -7.7
CCC(CO)Nc1ncnc2c1cnn2-c1ccc(OC)cc1 (stereo not given) | 115.4* | -0.2 | 10.1 | 8.0 | -1.0
Clc1ccccc1N1CCN(c2nc(-c3ccccc3)c3cc(Br)ccc3n2)CC1 | -32.0 | x | x | x | x
O=C(NCc1n[nH]c(=O)c2ccccc12)c1ccc([N+](=O)[O-])o1 | 7.0 | x | x | x | x
SMILES | SSB-PriA inh | Sa RN4220 lethal | Mtb hypoxia inh | ugtP null kill | Mtb bLac sens
COc1ccc(/C=C/C(=O)n2nc(-c3ccc(OC)cc3)nc2SCC(=O)c2ccc(Cl)cc2)cc1 | -13.0 | x | x | x | x
CC(=O)OCC1=C(C(=O)O)N2C(=O)C(NC(=O)CCn3nc(C)c(Cl)c3C)C2SC1 (stereo not given) | -6.1 | 99.0* | x | 98.8* | 4.4
c1ccc(-c2n[nH]c(-c3ccccn3)n2)cc1 | 42.4* | 0.3 | x | 1.9 | 99.3
C/C(=N/NC(=S)NCCc1ccccc1)c1ccco1 | 62.0* | x | x | x | x
CCOC(=O)c1c(NC(=O)C2CCN(S(C)(=O)=O)CC2)sc2ccccc12 | -2.0 | x | x | x | x
COc1ccc(C2(c3cccc(F)c3)CCCCC2)cc1 | -34.0 | x | x | x | x
COc1ccc(C(=O)NN=Cc2cccc3cccnc23)cc1 | 79.8* | 9.9 | -5.3 | 2.9 | x
Cc1cccnc1NCc1ccc(O)c2ncccc12 | 57.0* | 27.9 | 4.4 | 25.0 | 73.5
O=C(NC[C@H]1CCCN1c1nccs1)c1c[nH]c2ccccc12 | 5.0 | x | x | x | x
COc1ccc(/C=C2\SC(=S)N(NS(=O)(=O)c3ccccc3)C2=O)c(OC)c1 | 2.0 | 69.2 | 4.6 | 91.5* | -2.4
CCOc1ccc(C(=O)NN=Cc2cccc3cccnc23)cc1 | 88.5* | 2.9 | x | 3.2 | x
O=C(NN=Cc1cc([N+](=O)[O-])ccc1O)Nc1ccccc1 | -12.6 | 90.5* | 7.0 | 71.1 | x
O=[N+]([O-])c1ccc(O)c(C=NNC2=NS(=O)(=O)c3ccccc32)c1 | 51.2* | x | x | x | x
Cc1nc(-c2ccccc2Cl)sc1CNC(=O)[C@H]1CC(=O)N(c2cccc(F)c2)C1 | -3.0 | x | x | x | x
CCN(CC)CCNc1ccc(C)c2sc3ccc(O)cc3c(=O)c12 | 68.5* | x | x | x | x
C=CCNC(=S)Nc1sc2c(c1C(=O)OCC)CC(C(C)C)OC2 (stereo not given) | 60.5* | 21.7 | 5.2 | 16.1 | 5.5
NS(=O)(=O)c1ccc(CCNc2cnc3cc(S(=O)(=O)N4CCCCC4)ccc3n2)cc1 | 102.0* | x | x | x | x
CCC(CO)[n+]1c(C)cc(/C=C2\Sc3ccccc3N2Cc2ccccc2)cc1C (stereo not given) | x | 100.2* | x | 100.5* | 100.1
CCSc1nc(C2CC2)cc(-c2cccs2)c1C#N | -13.6 | 7.7 | 5.8 | 93.0* | 11.2
CCOC(=O)c1ccc(Oc2c(C)oc3c4c(ccc3c2=O)OCN(C2CCS(=O)(=O)C2)C4)cc1 (stereo not given) | 38.0* | x | x | x | x
CCC(Sc1ccc2nnc(-c3ccc(F)cc3)n2n1)C(=O)O (stereo not given) | -4.3 | -0.9 | 3.6 | 9.2 | -4.2
COc1ccccc1Oc1coc2c3c(ccc2c1=O)OCN(C1CCS(=O)(=O)C1)C3 (stereo not given) | 13.0 | x | x | x | x
Cc1nc(NC(=O)CCc2c(C)[nH]c(=O)[nH]c2=O)sc1C(=O)OCC(C)C | -13.0 | x | x | x | x
COc1cnc(-c2ccccn2)nc1NC(C)C | 95.0* | 1.5 | 18.4 | 1.9 | 75.2
COc1ncc(NC(=O)C(C)(C)Oc2ccc(Cl)cc2)cn1 | 3.0 | x | x | x | x
SMILES | SSB-PriA inh | Sa RN4220 lethal | Mtb hypoxia inh | ugtP null kill | Mtb bLac sens
Cc1cc([N+](=O)[O-])c(NCCN)c([N+](=O)[O-])c1 | 2.0 | x | x | x | x
CCC(=O)Nc1nc(-c2ccccn2)cs1 | 18.0 | x | x | x | x
CCn1nc(C)cc1C(=O)Sc1ccc(Cl)cc1Cl | 0.9 | 23.7 | -4.6 | 95.9* | -2.3
O=C1CN(CC(=O)N2CCCCC2)c2ccccc2O1 | 10.6 | x | x | x | 97.9
CCN(CC)S(=O)(=O)c1ccc(C(=O)Nc2nnc(SCC(=O)Nc3ccccc3F)s2)cc1 | -2.0 | x | x | x | x
O=[N+]([O-])c1cc[n+]([O-])cc1/C=C/N1CCOCC1 | 0.0 | x | x | x | x
O=C(CSc1n[nH]c(-c2ccccn2)n1)N1c2ccccc2Sc2ccccc21 | 58.0 | x | x | x | x
CCC(CNc1cc(OC)cc2cccnc12)NC1CCCCC1 (stereo not given) | 3.8 | -0.4 | 15.1 | -2.6 | 7.1
O=C(Cl)c1cc(Cl)ccn1 | 82.6* | x | x | x | x
COc1cc(C=NNS(=O)(=O)c2ccc(C)c([N+](=O)[O-])c2)ccc1O | -5.2 | 8.5 | 7.2 | 2.1 | x
O=C(NCCn1nc(C(F)(F)F)cc1C1CC1)NC(c1ccccc1)c1ccccc1 | -7.0 | x | x | x | x
O=C(CSc1nnc2n1CCN2c1ccc(F)cc1)NC1CCCC1 | 0.0 | x | x | x | x
CCc1ccc(OCC(=O)Nc2cccc3c2CCCC3)cc1 | 50.8* | 24.8 | 6.3 | 98.9* | 46.6
COC(=O)c1ccc(C(=O)Nc2cccc3c2C(=O)N(C)C3=O)cc1 | 9.0 | x | x | x | x
COc1ccc2c(c1)CCC[C@@]2(O)CNC(=O)c1snnc1C | -1.0 | x | x | x | x
